# Test results as given in PubChem BioAssay (Tox21).
# Results filed as inconclusive are left out. Active and inactive are the calls of the source. Calls follow the shape of the full dose curve.
# Assay: p53 small molecule agonists, cell-based qHTS assay with human liver microsomes (AID 1963577);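 also: p53 response element beta-lactamase reporter cells with liver microsomes plus NADPH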
# Settings: HCT-116 p53RE-bla with human liver microsomes, ratio, 16 h; series mostly up to 66 µM; activation: at the top concentration
# Excerpt: National Center for Advancing Translational Sciences [NCATS]
# Division of Preclinical Innovation [DPI]
# U.S. Environmental Protection Agency [EPA]
# National Institutes of Environmental Health Sciences [NIEHS]
# National Toxicology Program [NTP]
# U.S. Food and Drug Administration [FDA]
# p53, a tumor suppressor protein, is activated following cellular insult, including DNA damage and other cellular stresses. The activation of p53 regulates cell fate by inducing DNA repair, cell cycle arrest, apoptosis, or cellular senescence. The activation of p53, therefore, is a good indicator of DNA damage and other cellular stresses. […] The activation of the reporter gene under culture conditions can be detected by fluorescence intensity.
# Tox21 Assay Protocol Summary:
# The p53RE-bla cells were dispensed at 4,000cells/3ul/well in 1536-well black-clear bottom plates. After the assay plates were incubated at 37 C, 5% CO2 incubator for 5 hours, 23 nL of compounds dissolved in DMSO, positive controls or DMSO only was transferred to the assay plate. Following compound addition, 3 uL of human liver microsomes (XenoTech, Kansas City, KS) at final concentration of 0.5 mg/mL and 1uL of Beta-Nicotinamide adenine dinucleotide 2-phosphate (NADPH) at final concentration of 0.5 mg/mL were transferred to the assay plate. The plates were incubated at 37 C for 16 hours. 1 uL of LiveBLAzer detection mixture was added to each well and the plates were incubated at room temperature in the dark for 2 h.
# % is scaled to controls: 0 for no effect and ±100 for the full control effect.
SMILES,activation,Potency
CCC(C)C1N=C(C)C(C)S1 (stereo not given),15.2% (inactive),–
CC(C)=CCCC(C)O (stereo not given),0.382% (inactive),–
CCOC(=O)n1ccn(C)c1=S,–,inactive
C1CCSC1,-14.7% (inactive),–
CC(C)S,0.418% (inactive),–
CC1=CC[C@@]23C[C@@H]1C(C)(C)[C@@H]2CC[C@H]3C,0.0313% (inactive),–
O=S(=O)(O)c1cccc2ccccc12,1.5% (inactive),–
O=C(O)c1cccc(Cl)c1Cl,-1.02% (inactive),–
CNC(=O)c1c(I)c(NC(C)=O)c(I)c(C(=O)O)c1I,-6.82% [at 30.3 µM] (inactive),–
CC(O)C(C)O (stereo not given),-0.332% (inactive),–
COC(/C=C(\C)CCC=C(C)C)OC,-0.579% (inactive),–
COc1cc(S(N)(=O)=O)cc(C(=O)O)c1OC,0.0558% [at 30.3 µM] (inactive),–
CCCCCCCC(=O)N(C)C,2.49% (inactive),–
NS(=O)(=O)c1ccc(NC(=O)CCC(=O)O)cc1,0.693% [at 30.3 µM] (inactive),–
CCOC(=O)CC(C(C)=O)C(C)=O,0.351% (inactive),–
Oc1ccc(/C=C/c2cc(O)cc(O)c2)cc1,–,inactive
Cc1cccc(Cl)c1,0.251% (inactive),–
CCCCCCCCCCCCCCCCCCOCC(O)CO (stereo not given),1.25% [at 30.3 µM] (inactive),–
O=Cc1ccc([N+](=O)[O-])cc1,7.74% (inactive),–
NC(=O)c1ccccc1Cl,1.13% (inactive),–

SMILES,activation,Potency
COC(=O)Nc1ccc(Cl)c(Cl)c1,0.627% (inactive),–
CC(C)(C)S,1.25% (inactive),–
COC(=O)N[C@H](C(=O)N[C@@H](Cc1ccccc1)[C@@H](O)CN(Cc1ccc(-c2ccccn2)cc1)NC(=O)[C@@H](NC(=O)OC)C(C)(C)C)C(C)(C)C,-11.9% [at 30.3 µM] (inactive),–
O=C1OC(=O)C2CC=CCC12 (stereo not given),2.93% (inactive),–
COc1ccc2c(c1)CCCC2=O,-3.06% [at 30.3 µM] (inactive),–
O=C1OC(=O)c2c(Cl)c(Cl)c(Cl)c(Cl)c21,–,inactive
N[C@@H](CSSC[C@H](N)C(=O)O)C(=O)O,0.648% [at 0.249 µM] (inactive),–
NNc1nncc2ccccc12,–,inactive
CCCCCCCCCCCCCCCCBr,-0.838% [at 13.5 µM] (inactive),–
CCOC(/C=C(\C)CCC=C(C)C)OCC,1.39% (inactive),–
C=CCOCC(O)CO (stereo not given),-4.25% (inactive),–
C1CSCCS1,0.813% (inactive),–
CCCCCC(CC)OC(=O)CCCOc1ccc(Cl)cc1Cl (stereo not given),-0.158% (inactive),–
CCCC(=O)OCc1ccccc1,0.922% (inactive),–
CCCCCCS,2.91% (inactive),–
O=C(O)CCc1ccccc1,0.373% (inactive),–
CC1CCC(C(C)(C)S)C(=O)C1 (stereo not given),-2.89% (inactive),–
O=S(=O)(O)CC(O)CCl (stereo not given),0.0636% (inactive),–
CC(=O)CC(C)(C)C1CCCCC1,1.84% (inactive),–
Cc1cccc(C)c1NC(=O)CC12CCCN1CCC2,-3.87% [at 30.3 µM] (inactive),–
